A selection: hits, their analogues and other compounds. The true share with any hit is near 2.4%.
D2 ag-1 – activates the human D2 dopamine receptor; HEK293 T-REx D2 cells, calcium flux agonist mode; P14416; hit rate 0.53% among 340,000; activation, % at 2 µM; AID 485358;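 active means activation over 3 SD above normal in the single-dose calcium agonist read, cut at about 30% in these data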; further: 0% is about no effect
Target sequence (P14416 whole entry, looked up): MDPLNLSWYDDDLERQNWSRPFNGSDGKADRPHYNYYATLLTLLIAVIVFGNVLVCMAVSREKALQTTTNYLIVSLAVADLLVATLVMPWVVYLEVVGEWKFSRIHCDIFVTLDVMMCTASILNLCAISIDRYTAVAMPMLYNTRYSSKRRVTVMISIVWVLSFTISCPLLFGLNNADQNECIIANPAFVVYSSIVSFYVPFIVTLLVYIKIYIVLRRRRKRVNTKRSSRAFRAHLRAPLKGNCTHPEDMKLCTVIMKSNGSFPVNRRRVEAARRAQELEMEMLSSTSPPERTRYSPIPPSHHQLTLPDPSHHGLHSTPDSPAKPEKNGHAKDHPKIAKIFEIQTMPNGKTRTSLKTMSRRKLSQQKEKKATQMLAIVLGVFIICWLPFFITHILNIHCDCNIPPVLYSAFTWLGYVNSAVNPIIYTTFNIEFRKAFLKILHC
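Calcium-flux readout, 1 cycle/sec over 180 s following compound pin transfer, in inducible HEK293 Trex D2 cells (force-coupled); dopamine controls included. Positive calcium responses during this window marked compounds as potential agonists.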
D2 antag – D2 dopamine receptor (human) antagonism; P14416; hit rate 2% among 340,000; HEK293 TREx D2 cells, calcium flux, dopamine EC80; inhibition, % at 10 µM; AID 485344; in the data active means inhibition above about 30%; inactive means below that, where a call was filed; further: 0% is about no effect
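In this primary screen, negative modulation is detected by tracking calcium flux after an EC80 dopamine challenge in inducible HEK293 T-REx D2 cells preexposed to test compound for 180 s.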
D2 PAM-1 – positive allosteric modulators of human D2 dopamine receptor. hit rate 0.23% among 360,000. DiscoveRx D2 beta-arrestin cells, luminescence, 90 min; 100% = 57 uM dopamine signal. P14416. potentiation, % (no concentration beside the values); in the data active means potentiation above about 50%; inconclusive means mostly about 30% to 49%
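PathHunter D2 cells, attached overnight at 37 deg C, received compound in DMSO plus dopamine at EC20 (50 nM final) for 90 min at 37 deg C. Beta-arrestin recruitment was read as luminescence after 1 h with detection reagent at ambient temperature.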
D2 ag-2 – agonists of human D2 dopamine receptor (beta-arrestin) | P14416 | DiscoveRx PathHunter D2 beta-arrestin, luminescence, 90 min; 100% = 57 uM dopamine signal | activation, % (no concentration beside the values) | hit rate 0.084% among 360,000 | AID 624465; in the data active means activation above about 40%; inconclusive means between about 15% and that limit
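Agonist mode: compounds alone added to overnight-plated D2 PathHunter cells for 90 min at 37 C, with 57 uM final dopamine (EC100) defining full response. Beta-arrestin recruitment detected by chemiluminescent reagent, read after 1 h at ambient temperature.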
D2 PAM-2 – positive allosteric modulators of human D2 dopamine receptor. P14416. HEK293 T-REx D2, calcium flux, EC20 dopamine potentiation. potentiation, % at 10 µM. hit rate 0.34% among 340,000;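 active means potentiation over 3 SD above the plate norm, cut at about 30% in these data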; further: 0% is about no effect
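Tetracycline-induced Hek293 Trex D2 cells, force-coupled to calcium, loaded with no-wash calcium dye. Compound added with 180 s kinetic read for agonism, then EC20 dopamine and a further 180 s read for potentiation.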
D3 arrestin ag – activates human D3 dopamine receptor beta-arrestin recruitment | shares compounds with D2 ag-1 | DiscoveRx D3 beta-arrestin cells, luminescence, 90 min | Potency, µM (top dose mostly 76.9 µM), inactives show at the top dose activation, actives largely listed as activators | hit rate 4% among 2,300 | AID 720506;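 further: potency means the concentration at half of the fitted maximal effect; 100% = dopamine control response; nearly all actives have a fitted effect of over 70% in size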
D2 ag-3 – D2 receptor agonism, beta-arrestin counterscreen | hit rate 5.9% among 2,300 | shares compounds with D2 ag-1 | Potency, µM (doses to about 76.9 µM), for inactives: at the top dose activation, hits mostly activators | DiscoveRx PathHunter D2 beta-arrestin, luminescence, 90 min; response scale: percent relative to full dopamine signal; further: potency means the concentration at half of the fitted maximal effect; % of control where 0% means no effect; nearly all actives have a fitted effect of over 70% in size
* = called active by the depositor; ? = inconclusive; nt = no result shown. Unless noted, the call rests on the fitted dose curve; in most records, active means well fitted activation curve with a large enough effect; inconclusive means small, poorly fitted or top-dose-only effect; inactive means flat fitted curve, though single readings scatter.

SMILES	D2 ag-1	D2 antag	D2 PAM-1	D2 ag-2	D2 PAM-2	others
Cc1ccc(C(C)NC(=S)NC2CCCCC2)c(C)c1 (configuration not stated)	0	-7	-13	-5	0
CC(C)c1ccc2[nH]c3c(c2c1)[C@@H]1CCN2C(=O)CCC[C@H](C3)[C@H]12	nt	nt	-3	0	nt
O=C(O)c1ccccc1S(=O)(=O)Cc1ccccc1	1	36*	-5	-2	-11
O=C(O)C1CC=CCC1C(=O)Nc1ccc(N2CCN(Cc3ccccc3)CC2)cc1 (configuration not stated)	64*	-13	-14	1	-20	D3 arrestin ag=1%;D2 ag-3=1%
O=C(CCN1C(=O)S/C(=C\c2ccccc2)C1=O)N1CCCCC1	0	35*	-6	-3	7
CCOC(=O)c1nc2nc(-c3cccs3)cc(C(F)(F)F)n2n1	2	-4	-8	3	13
COc1cccc(-c2onc3ccc(C4(C)OCCO4)cc23)c1	1	0	25	?	3
COC(=O)CN(c1ccccc1F)S(=O)(=O)c1ccccc1	-4	-10	8	-3	-5
CCc1ccc(CN2CCN(C(=O)c3ccco3)CC2)cc1	80*	83*	?	78*	-18	D3 arrestin ag=5.6µM*;D2 ag-3=14µM*
Cc1ccc(NC(=O)c2nc(S(=O)(=O)Cc3ccccc3C)ncc2Cl)cc1C	0	34*	-12	-6	-2	D3 arrestin ag=-19%;D2 ag-3=-10%
CCN1CCc2nc(N)sc2C1	68*	35*	5	6	-15	D3 arrestin ag=22%;D2 ag-3=16%
Cc1ccccc1NC(=O)c1sc2nc3c(cc2c1N)CCCC3	-1	nt	nt	nt	13
COC(=O)[C@@H](N)Cc1ccc(O)c(O)c1	74*	81*	-6	-8	-21	D3 arrestin ag=?;D2 ag-3=21%
Cc1cc(C(=O)Nc2cccc3c2O[C@H](CN(C)CC2CC2)[C@@H](C)CN([C@H](C)CO)C3=O)n(C)n1	nt	nt	-1	-2	nt
O=C(Nc1ccc(C(F)(F)F)cc1[N+](=O)[O-])O[C@H]1[C@H](Cc2ccccc2)NS(=O)(=O)[C@H]2C[C@@H]3C=C[C@]12O3	44*	-3	11	?	-23	D3 arrestin ag=12%;D2 ag-3=13%
CN(C(=O)CSc1nnc(-c2ccccc2)n1C)C1CCS(=O)(=O)C1 (configuration not stated)	-1	9	0	-2	4
Cc1sc2c(c1C)c(=O)n(CCc1ccccc1)c(=O)n2Cc1ccc(F)cc1	0	nt	nt	nt	-4
CCOc1ccc(Br)cc1S(=O)(=O)NC1CC(C)(C)NC(C)(C)C1	28	16	-6	-4	-15	D3 arrestin ag=-10%;D2 ag-3=-4%
O=C(CCN1CCN(c2ccccc2)CC1)N/N=C/c1ccc([N+](=O)[O-])o1	86*	70*	6	?	-18	D3 arrestin ag=0%;D2 ag-3=11µM*
COc1ccc(CC(=O)NC(CC(=O)O)c2ccc(OC)cc2)cc1 (configuration not stated)	0	36*	-14	-2	-5
COc1cccc(CN2C(=O)c3ccccc3Sc3ccc(C(=O)OCc4ccco4)cc32)c1	1	nt	nt	nt	7
CCC(=O)N1CCc2cc(S(=O)(=O)CCC(=O)Nc3cccc(C)n3)ccc21	35*	-15	0	2	-14	D3 arrestin ag=0%;D2 ag-3=1%
CCC(=O)NNc1ncnc2c1cnn2C	0	48*	-8	-6	-2	D3 arrestin ag=-6%;D2 ag-3=-6%
CC(C)OC(=O)CN1C(=O)S/C(=C/c2ccc(N3CCCCC3)o2)C1=O	17	2	15	2	4	D3 arrestin ag=11%;D2 ag-3=-1%
O=C(O)c1ccc(S(=O)(=O)c2ccc3c(c2)C(=O)N(c2ccc(O)cc2)C3=O)cc1	61*	-3	-2	4	-26	D3 arrestin ag=11%;D2 ag-3=8%
SMILES	D2 ag-1	D2 antag	D2 PAM-1	D2 ag-2	D2 PAM-2	others
O=C(CN1CCN(c2ccccn2)CC1)Nc1ccc(F)cc1F	59*	25	-1	11	-17	D3 arrestin ag=30%;D2 ag-3=?
Cc1ccc(S(=O)(=O)NC(=O)Nc2cccc([N+](=O)[O-])c2)cc1	0	68*	-8	1	1
CCC(Oc1ccc(F)cc1)C(=O)Nc1nc(-c2ccc(F)cc2)ns1 (configuration not stated)	nt	nt	nt	nt	-19
CCCC(C)NC(=O)Cc1ccc(Br)cc1 (configuration not stated)	0	-5	-13	-1	26	D3 arrestin ag=-12%;D2 ag-3=-2%
CCN1CCN(C(=O)CNC(=O)c2nn(-c3ccc(OC)cc3)c(=O)c3ccccc23)CC1	51*	0	-6	-2	-28	D3 arrestin ag=-9%;D2 ag-3=-5%
CNC(C)C(=O)NC(C(=O)N1CCCC1C(=O)NNc1ccccc1)C(C)C (configuration not stated)	1	-8	-10	-4	-5	D3 arrestin ag=-6%;D2 ag-3=-6%
COC(=O)c1[nH]c2ccccc2c1NC(=O)C(C)N1CCN(C(=O)c2ccco2)CC1 (configuration not stated)	47*	6	-19	?	-12	D3 arrestin ag=?;D2 ag-3=17%
CCCN1CCc2c(sc(NC(=O)c3ccc(S(=O)(=O)N4CCN(C(=O)OCC)CC4)cc3)c2C(N)=O)C1	47*	-22	-9	-3	-13	D3 arrestin ag=-9%;D2 ag-3=-4%
CN(C)Cc1c(C(=O)Nc2ccccc2)[nH]c2ccccc12	0	45*	-28	-1	-27	D3 arrestin ag=-11%;D2 ag-3=-2%
COc1ccc2cc(C=O)n(C)c2c1	0	-1	1	-4	1	D3 arrestin ag=2%;D2 ag-3=-5%
Cc1c(N2C(=O)c3ccc(Br)cc3C2=O)c(=O)n(-c2ccccc2)n1C	0	-6	12	2	19
O=C(NC(=S)N1CCN(C/C=C/c2ccccc2)CC1)c1ccco1	48*	9	-15	-5	-18	D3 arrestin ag=1%;D2 ag-3=-2%
CCN(CC(=O)Nc1ccc(NC(C)=O)cc1)C(=O)c1ccccc1SCC(=O)N1CCCC1	nt	nt	4	2	nt	D3 arrestin ag=-4%;D2 ag-3=-3%
CCOc1ccc(NC(C)=O)cc1N	1	-5	-6	4	0	D3 arrestin ag=1%;D2 ag-3=1%
COc1cc2[nH]c(=O)n(CCC(=O)NCCCN3CCN(c4ccccc4F)CC3)c(=O)c2cc1OC	51*	96*	-17	6	-34	D3 arrestin ag=?;D2 ag-3=19%
CC(=O)Nc1ccc(C(=O)Nc2cc(C(F)(F)F)ccc2-n2cnc3ccccc32)cc1	1	7	-2	3	2	D3 arrestin ag=-5%;D2 ag-3=-2%
COc1cc(OC)cc(-c2nnc(SCC(=O)N(C(C)C)C(C)C)o2)c1	1	-1	-4	-1	0
c1ccc2c(c1)CCN(Cc1nnnn1Cc1ccc3c(c1)OCO3)C2	68*	24	16	?	-24	D3 arrestin ag=2%;D2 ag-3=?
CC(=O)C(C(C)=O)c1c(Cl)c(O)c(O)c2c(C(=O)c3ccccc3)coc12	0	3	103*	?	-3
CCC(c1nnnn1Cc1ccc2c(c1)OCO2)N1CCN(c2ccccc2)CC1 (configuration not stated)	80*	79*	0	?	-33	D3 arrestin ag=3%;D2 ag-3=?
O=C(NCC(c1ccco1)N1CCN(c2ccccc2F)CC1)C(=O)NC1CC1 (configuration not stated)	23	33*	29	2	-1	D3 arrestin ag=?;D2 ag-3=?

Source: PubChem
